Test results: the supplement of paper PMC10849652
About 7,900 targets were measured; listed, in parts, are those with a hit and a random draw of the rest. About 0.6% of all pairs of compound and target were hits.

Assays:
Assay in all cases: log2 fold change, soluble protein after heating vs DMSO (PISA); higher = thermal stabilisation; K562 cells, 10 uM, 30 min; active = over 0.2 and 3.5 SD of the protein, either way, in both replicates (recomputed)
[1] = compound: C1=CC=C(C=C1)[C@H](COC2=CC3=C(C=C2)NC(=O)N3)NC(=O)C4=CC=CN(C4=O)CC5=CC(=C(C=C5)F)F
Method in brief: (§1)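 K562 cells at 2×10^6 cells/mL were exposed to 10 μM compound for 30 min, then aliquots were heated for 3 min across 48°C-58°C, pooled, and extracted in PBS containing 0.5% NP-40 at 4°C. The supernatant after 21,000xg for 90 min was taken as soluble protein and measured by TMTpro 16plex LC-MS/MS with channel sums equalised. Thermal stability is reported relative to control samples, with values from duplicates. Fold changes are given on a log2 scale.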

[2] = compound: CC1=C(SC2=C1C(=N[C@H](C3=NN=C(N32)C)CC(=O)N)C4=CC=C(C=C4)Cl)C
Method in brief: as §1

[3] = compound: CC1=C2C(=CC=C1)N=C(N(C2=O)C3=CC=CC=C3C)CN4C=NC5=C(N=CN=C54)N
Method in brief: as §1

[4] = compound: Cc1sc2c(c1C)C(c1ccc(Cl)cc1)=N[C@@H](CC(=O)OC(C)(C)C)c1nnc(C)n1-2
Method in brief: as §1

[5] = compound: c1ccc([C@@H]2C[C@H]2NC2CCNCC2)cc1
Method in brief: as §1

Measured: log2 fold change

TIAL1 isoform 2 (UniProt Q01085)
Chain of UniProt Q01085 (Q01085 whole entry, looked up): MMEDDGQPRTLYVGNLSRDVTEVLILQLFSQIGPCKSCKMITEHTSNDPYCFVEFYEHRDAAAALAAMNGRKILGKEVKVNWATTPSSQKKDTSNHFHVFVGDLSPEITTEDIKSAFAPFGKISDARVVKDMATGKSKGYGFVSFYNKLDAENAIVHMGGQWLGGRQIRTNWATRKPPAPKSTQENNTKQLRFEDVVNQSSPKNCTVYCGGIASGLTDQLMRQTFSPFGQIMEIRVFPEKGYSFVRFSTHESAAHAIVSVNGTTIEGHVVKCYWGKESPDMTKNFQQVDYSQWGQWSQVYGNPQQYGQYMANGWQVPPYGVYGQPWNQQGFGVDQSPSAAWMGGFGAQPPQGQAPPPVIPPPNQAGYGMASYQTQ
inactive: [1] -0.023 | [2] 0.049 | [3] 0.015 | [4] 0.043 | [5] -0.024

SMARCAD1 isoform 2 (UniProt Q9H4L7)
inactive: [1] -0.029 | [2] 0.071 | [3] 0.214 | [4] -0.129 | [5] 0.004

SLC35A1 (UniProt P78382)
inactive: [1] -0.046 | [2] -0.108 | [3] 0.05 | [4] -0.07 | [5] 0.013

SRSF4 (UniProt Q08170)
Chain of UniProt Q08170 (Q08170 whole entry, looked up): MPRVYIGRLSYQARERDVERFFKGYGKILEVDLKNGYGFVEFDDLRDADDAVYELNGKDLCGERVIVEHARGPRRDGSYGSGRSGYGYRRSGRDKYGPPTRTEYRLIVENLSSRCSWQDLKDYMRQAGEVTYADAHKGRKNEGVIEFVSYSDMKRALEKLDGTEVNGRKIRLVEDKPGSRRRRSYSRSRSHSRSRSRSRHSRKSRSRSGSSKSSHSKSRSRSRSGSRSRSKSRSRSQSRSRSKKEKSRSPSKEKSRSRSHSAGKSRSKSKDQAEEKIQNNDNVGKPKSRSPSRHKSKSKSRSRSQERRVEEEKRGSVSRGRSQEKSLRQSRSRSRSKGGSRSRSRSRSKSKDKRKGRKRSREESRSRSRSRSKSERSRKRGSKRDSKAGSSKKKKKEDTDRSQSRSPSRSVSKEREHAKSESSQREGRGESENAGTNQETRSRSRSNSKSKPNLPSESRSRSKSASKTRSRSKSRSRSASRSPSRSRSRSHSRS
inactive: [1] 0.09 | [2] -0.166 | [3] -0.124 | [4] 0.073 | [5] 0.096

SRRM2 (UniProt Q9UQ35)
inactive: [1] -0.005 | [2] -0.015 | [3] 0 | [4] 0.05 | [5] 0.037

SRSF3 (UniProt P84103)
inactive: [1] 0.099 | [2] -0.18 | [3] -0.159 | [4] 0.152 | [5] 0.055

SULT1A1 (UniProt P50225)
inactive: [1] -0.083 | [2] 0.064 | [3] -0.021 | [4] -0.06 | [5] -0.066

SMPD4 isoform 2 (UniProt Q9NXE4)
inactive: [1] -0.25 | [2] -0.029 | [3] -0.048 | [4] -0.061 | [5] -0.097

SRSF11 (UniProt Q05519)
Chain of UniProt Q05519 (Q05519 whole entry, looked up): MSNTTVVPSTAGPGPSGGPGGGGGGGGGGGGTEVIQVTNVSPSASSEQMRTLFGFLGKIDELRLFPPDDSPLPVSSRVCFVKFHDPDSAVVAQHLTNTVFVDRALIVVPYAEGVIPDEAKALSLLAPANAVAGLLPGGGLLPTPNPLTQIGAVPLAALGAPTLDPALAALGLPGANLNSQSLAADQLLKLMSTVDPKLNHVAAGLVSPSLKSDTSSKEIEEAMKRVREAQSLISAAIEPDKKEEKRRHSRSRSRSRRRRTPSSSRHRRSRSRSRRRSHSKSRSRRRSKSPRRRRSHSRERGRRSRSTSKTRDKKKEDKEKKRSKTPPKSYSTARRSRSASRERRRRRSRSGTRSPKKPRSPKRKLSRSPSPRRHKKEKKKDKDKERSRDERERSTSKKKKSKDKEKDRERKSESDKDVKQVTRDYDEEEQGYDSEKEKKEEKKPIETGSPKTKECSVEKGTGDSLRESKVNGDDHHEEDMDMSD
inactive: [1] 0.008 | [2] 0.037 | [3] 0.044 | [4] -0.082 | [5] -0.028

TGFBI (UniProt Q15582)
inactive: [1] -0.115 | [2] -0.024 | [3] 0.019 | [4] -0.048 | [5] -0.08

SURF1 (UniProt Q15526)
inactive: [1] -0.015 | [2] -0.018 | [3] 0.15 | [4] -0.101 | [5] 0.063

SYK (UniProt P43405)
inactive: [1] 0.21 | [2] -0.221 | [3] -0.041 | [4] 0.132 | [5] -0.105

SLC27A4 (UniProt Q6P1M0)
inactive: [1] -0.018 | [2] 0.095 | [3] 0.037 | [4] -0.027 | [5] -0.019

SMAD9 (UniProt O15198)
Chain of UniProt O15198 (O15198 whole entry, looked up): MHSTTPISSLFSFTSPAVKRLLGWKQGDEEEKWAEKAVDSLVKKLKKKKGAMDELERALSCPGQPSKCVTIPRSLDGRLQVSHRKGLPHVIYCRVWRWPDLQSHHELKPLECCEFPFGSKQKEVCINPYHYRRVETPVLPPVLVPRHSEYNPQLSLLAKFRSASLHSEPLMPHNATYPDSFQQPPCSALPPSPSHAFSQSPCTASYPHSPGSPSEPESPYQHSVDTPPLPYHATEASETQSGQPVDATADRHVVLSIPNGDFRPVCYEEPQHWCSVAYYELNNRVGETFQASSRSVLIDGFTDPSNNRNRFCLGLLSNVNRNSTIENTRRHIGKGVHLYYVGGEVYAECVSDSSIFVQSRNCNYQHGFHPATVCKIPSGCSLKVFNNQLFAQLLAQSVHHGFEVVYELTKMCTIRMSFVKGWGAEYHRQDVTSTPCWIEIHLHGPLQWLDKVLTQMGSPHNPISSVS
inactive: [1] -0.104 | [2] 0.094 | [3] -0.001 | [4] 0.076 | [5] -0.054

STK39 (UniProt Q9UEW8)
inactive: [1] -0.105 | [2] -0.015 | [3] 0.034 | [4] -0.026 | [5] -0.029

SQSTM1 (UniProt Q13501)
Chain of UniProt Q13501 (Q13501 whole entry, looked up): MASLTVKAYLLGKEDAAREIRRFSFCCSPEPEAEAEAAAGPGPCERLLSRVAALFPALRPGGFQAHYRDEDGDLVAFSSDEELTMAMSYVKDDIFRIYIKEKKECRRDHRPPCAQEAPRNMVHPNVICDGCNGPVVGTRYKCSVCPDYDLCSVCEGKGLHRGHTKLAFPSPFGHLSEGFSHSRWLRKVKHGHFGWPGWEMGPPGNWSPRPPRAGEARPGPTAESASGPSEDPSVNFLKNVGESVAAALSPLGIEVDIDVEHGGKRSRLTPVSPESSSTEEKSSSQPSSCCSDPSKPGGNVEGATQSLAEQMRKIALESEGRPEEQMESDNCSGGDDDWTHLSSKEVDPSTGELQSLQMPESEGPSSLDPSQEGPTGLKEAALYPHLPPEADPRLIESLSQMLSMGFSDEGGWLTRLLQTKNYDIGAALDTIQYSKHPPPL
inactive: [1] 0 | [2] 0.097 | [3] -0.128 | [4] 0.096 | [5] 0.012

TELO2 (UniProt Q9Y4R8)
inactive: [1] -0.031 | [2] -0.05 | [3] 0.037 | [4] 0.039 | [5] 0.005

SLC25A39 (UniProt Q9BZJ4)
inactive: [1] 0.031 | [2] -0.166 | [3] 0.149 | [4] 0.09 | [5] 0.019

TARS2 (UniProt Q9BW92)
inactive: [1] -0.018 | [2] 0.025 | [3] 0.101 | [4] -0.019 | [5] -0.023

SORT1 (UniProt Q99523)
inactive: [1] 0.029 | [2] -0.01 | [3] -0.03 | [4] 0.027 | [5] 0.009

SURF2 (UniProt Q15527)
Chain of UniProt Q15527 (Q15527 whole entry, looked up): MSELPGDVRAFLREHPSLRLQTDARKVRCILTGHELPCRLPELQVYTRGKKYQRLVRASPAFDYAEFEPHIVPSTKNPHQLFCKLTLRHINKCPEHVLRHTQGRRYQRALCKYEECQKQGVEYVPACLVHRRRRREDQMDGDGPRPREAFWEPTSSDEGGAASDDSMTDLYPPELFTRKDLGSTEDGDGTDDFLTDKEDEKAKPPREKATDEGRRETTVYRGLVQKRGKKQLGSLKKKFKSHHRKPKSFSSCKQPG
inactive: [1] 0.056 | [2] -0.018 | [3] 0.033 | [4] -0.047 | [5] -0.044

TGFBRAP1 (UniProt Q8WUH2)
Chain of UniProt Q8WUH2 (Q8WUH2 whole entry, looked up): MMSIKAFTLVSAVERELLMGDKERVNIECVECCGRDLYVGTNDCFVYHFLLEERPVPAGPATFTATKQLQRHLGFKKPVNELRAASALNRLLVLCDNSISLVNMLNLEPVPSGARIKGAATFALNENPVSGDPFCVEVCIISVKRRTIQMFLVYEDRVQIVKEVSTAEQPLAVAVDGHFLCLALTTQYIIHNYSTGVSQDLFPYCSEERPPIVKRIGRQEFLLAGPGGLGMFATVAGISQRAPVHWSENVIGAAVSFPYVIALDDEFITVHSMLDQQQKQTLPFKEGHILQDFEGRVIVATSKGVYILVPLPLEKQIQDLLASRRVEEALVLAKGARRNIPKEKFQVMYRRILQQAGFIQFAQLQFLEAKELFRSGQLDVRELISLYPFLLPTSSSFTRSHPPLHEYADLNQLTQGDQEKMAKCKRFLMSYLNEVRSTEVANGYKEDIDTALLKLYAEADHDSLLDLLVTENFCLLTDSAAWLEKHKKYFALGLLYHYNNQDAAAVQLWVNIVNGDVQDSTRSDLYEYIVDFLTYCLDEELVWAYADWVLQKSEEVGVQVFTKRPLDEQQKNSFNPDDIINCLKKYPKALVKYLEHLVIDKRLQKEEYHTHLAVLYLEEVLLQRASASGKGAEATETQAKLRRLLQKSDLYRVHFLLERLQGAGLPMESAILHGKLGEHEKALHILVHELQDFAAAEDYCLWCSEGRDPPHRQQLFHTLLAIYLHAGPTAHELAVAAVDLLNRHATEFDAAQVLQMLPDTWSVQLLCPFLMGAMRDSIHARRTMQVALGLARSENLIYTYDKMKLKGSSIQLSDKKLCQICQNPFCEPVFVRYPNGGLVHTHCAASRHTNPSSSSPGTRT
inactive: [1] -0.021 | [2] 0.03 | [3] 0.075 | [4] -0.105 | [5] -0.004

TAOK1 (UniProt Q7L7X3)
Chain of UniProt Q7L7X3 (Q7L7X3 whole entry, looked up): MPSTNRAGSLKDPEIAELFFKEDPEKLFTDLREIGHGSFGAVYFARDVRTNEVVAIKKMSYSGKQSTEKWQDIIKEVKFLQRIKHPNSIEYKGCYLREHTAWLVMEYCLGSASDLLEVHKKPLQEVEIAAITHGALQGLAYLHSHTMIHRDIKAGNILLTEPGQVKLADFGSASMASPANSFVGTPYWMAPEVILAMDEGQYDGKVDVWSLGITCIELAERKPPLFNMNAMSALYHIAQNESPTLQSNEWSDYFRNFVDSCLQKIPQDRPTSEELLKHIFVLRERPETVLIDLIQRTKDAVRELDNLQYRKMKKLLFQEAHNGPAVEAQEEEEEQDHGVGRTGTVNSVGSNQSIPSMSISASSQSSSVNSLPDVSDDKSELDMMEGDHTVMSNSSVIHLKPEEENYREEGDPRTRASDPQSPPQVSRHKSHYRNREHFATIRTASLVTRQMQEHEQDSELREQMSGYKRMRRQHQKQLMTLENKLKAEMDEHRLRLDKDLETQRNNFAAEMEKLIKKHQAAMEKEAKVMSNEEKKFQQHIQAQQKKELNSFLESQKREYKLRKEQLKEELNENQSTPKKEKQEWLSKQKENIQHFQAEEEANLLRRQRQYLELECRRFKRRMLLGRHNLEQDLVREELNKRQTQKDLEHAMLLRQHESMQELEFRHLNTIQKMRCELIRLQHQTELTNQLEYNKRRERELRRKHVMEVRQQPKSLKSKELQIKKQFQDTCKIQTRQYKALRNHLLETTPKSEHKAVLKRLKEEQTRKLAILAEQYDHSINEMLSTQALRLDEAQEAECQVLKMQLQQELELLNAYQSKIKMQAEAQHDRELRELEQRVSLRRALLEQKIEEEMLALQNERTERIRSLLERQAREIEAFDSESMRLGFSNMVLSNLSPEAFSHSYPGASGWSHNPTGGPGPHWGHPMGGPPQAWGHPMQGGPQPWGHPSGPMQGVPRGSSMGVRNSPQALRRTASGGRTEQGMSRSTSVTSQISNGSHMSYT
inactive: [1] 0.057 | [2] 0.095 | [3] 0.041 | [4] 0.012 | [5] 0.002

SUCLA2 (UniProt Q9P2R7)
Chain of UniProt Q9P2R7 (Q9P2R7 whole entry, looked up): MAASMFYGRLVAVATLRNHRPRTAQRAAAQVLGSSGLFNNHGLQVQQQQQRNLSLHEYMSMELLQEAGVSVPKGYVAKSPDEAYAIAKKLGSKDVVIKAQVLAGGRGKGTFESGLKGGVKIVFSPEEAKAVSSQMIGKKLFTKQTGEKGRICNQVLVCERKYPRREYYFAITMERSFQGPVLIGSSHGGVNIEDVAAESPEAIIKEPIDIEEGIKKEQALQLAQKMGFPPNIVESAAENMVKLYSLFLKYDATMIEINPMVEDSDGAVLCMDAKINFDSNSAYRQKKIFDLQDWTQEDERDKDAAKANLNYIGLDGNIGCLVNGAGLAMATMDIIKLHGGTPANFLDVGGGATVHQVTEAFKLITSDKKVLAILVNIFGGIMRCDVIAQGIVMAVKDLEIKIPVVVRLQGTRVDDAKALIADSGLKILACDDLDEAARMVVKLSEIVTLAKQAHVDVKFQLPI
inactive: [1] -0.029 | [2] 0.07 | [3] 0.113 | [4] -0.017 | [5] -0.044
